Screening data deposited in PubChem by The Scripps Research Institute Molecular Screening Center.
MITF inh = inhibitors of human MITF; 650,000 tested, 0.91% active; AlphaScreen MITF homodimerization, bead proximity signal; O75030; AID 1259374; inhibition, % at 2.6 µM; in the data active = inhibition above about 50%;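 note: 0% = vehicle wells with protein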
Target sequence (O75030 whole entry, looked up): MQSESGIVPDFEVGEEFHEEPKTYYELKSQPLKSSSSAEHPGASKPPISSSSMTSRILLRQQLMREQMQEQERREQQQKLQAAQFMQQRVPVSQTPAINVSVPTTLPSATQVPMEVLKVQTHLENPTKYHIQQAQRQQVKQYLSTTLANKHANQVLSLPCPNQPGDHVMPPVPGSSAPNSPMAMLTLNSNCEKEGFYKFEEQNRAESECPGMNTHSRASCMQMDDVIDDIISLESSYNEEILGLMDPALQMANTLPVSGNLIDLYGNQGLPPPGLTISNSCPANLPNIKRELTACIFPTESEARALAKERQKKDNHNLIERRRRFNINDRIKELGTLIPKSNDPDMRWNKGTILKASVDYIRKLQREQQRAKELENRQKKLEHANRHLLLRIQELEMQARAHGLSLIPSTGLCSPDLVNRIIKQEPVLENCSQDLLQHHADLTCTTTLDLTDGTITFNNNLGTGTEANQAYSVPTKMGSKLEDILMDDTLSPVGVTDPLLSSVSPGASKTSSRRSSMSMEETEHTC
TEAD-YAP block = TEAD-YAP interaction inhibition. inhibition, % at 9.12 µM. HEK-TIYL cells, TEAD-Gal4/YAP UAS-luciferase luminescence. 640,000 tested, 1.4% active; in the data active = inhibition above about 32%;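 note: 0% = median of test compound wells and 100% = reference inhibitor wells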
FBW7 activator = activators of human E3 ligase FBW7 | Q969H0 | AlphaScreen FBW7–phospho-cyclin E peptide binding, activator screen | normalized activity (activation), % at 26.1 µM | 650,000 tested, 0.13% active; in the data active = normalized activity above about 1.9%;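 note: purified mutant Fbw7 with reduced substrate affinity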
GPR151 activ = activators of human GPR151 | PathHunter beta-arrestin GPR151 cells, luminescence | activation, % at 11.2 µM | 650,000 tested, 1% active; in the data active = activation above about 4.9%;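 note: 0% = median of compound wells and 100% = cells with positive control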
The depositor's hits bear a star. Only some compounds are listed: those with a hit (about 3.5% of all), similar ones and a draw of the others.

SMILES	MITF inh	TEAD-YAP block	FBW7 activator	GPR151 activ
CCC(C)N(CC(=O)Nc1cccc(C)c1C)C(=O)CCl (centres undefined)	-14	69*	0	0
CC1CCc2nc(NC(=O)c3cc(Cl)sc3Cl)sc2C1 (centres undefined)	2	-45	0	-1
O=C(NCc1nc2ccccc2[nH]1)c1ccnc(N2CCOCC2)c1	20	-1	0	-1
CC(=O)NC(c1ccccc1Cl)c1ccc2cccnc2c1O (centres undefined)	37	90*	-2	1
CC1(C)CC(=O)C2=C(C1)OC1(O)CC2C2COC1O2 (centres undefined)	0	5	0	0
COc1cc(C(=O)Nc2cc(C(=O)Nc3ccccc3SC)ccc2N2CC3CC(C2)c2cccc(=O)n2C3)cc(OC)c1OC (centres undefined)	12	-12	0	1
CCN(CC)C(=O)C1CCCN(c2nc(NCCc3ccc(OC)cc3)c3ncn(-c4ccsc4)c3n2)C1 (centres undefined)	-4	33*	0	-1
O=C(/C=C/c1ccccc1)NNC(=O)CCN1CCOCC1	19	4	0	-1
CCc1ccccc1NC(=O)CCC(=O)OCC(=O)c1ccc(C)cc1	11	1	0	-2
Cc1ccn2c(-c3csc(Nc4ccc(N(C)C)cc4)n3)c(C)nc2c1	12	54*	-1	1
Cc1cc(N2CCN(c3ccccc3)CC2)nc(NCc2ccccc2)n1	3	12	0	0
CCc1ccc(-c2csc(-c3cc4cc(Br)cc(Br)c4oc3=O)n2)cc1	-7	-5	0	1
CS(=O)(=O)Nc1cccc(-c2cnn3c(NCc4cccs4)ccnc23)c1	21	-13	0	-1
O=c1[nH]c2cc(Br)c(Nc3ncnc4sccc34)cc2[nH]1	4	-17	0	0
O=C1OC(OC(=O)c2ccccc2)C(Nc2cccc(O)c2)=C1Cl (centres undefined)	11	2	2.4*	-1
Cc1c(Cl)sn(-c2ccc(Cl)cc2)c1=O	-2	40*	0	2
CC(=O)Nc1ccc(C(=O)OCc2ccc(I)cc2)cc1	9	0	0	-2
O=S(=O)(O)c1cc(I)c(O)c2ncccc12	123*	0	0	0
O=C(COC(=O)c1cc(=O)c2ccccc2o1)NCc1ccccc1	3	0	0	-1
COc1cc2sc(=NC(=O)c3cccs3)n(C)c2cc1OC	1	-78	1	1
Clc1ccc(OCc2nc(-c3ccccn3)no2)c(Cl)c1	5	36*	0	-5
Fc1ccc(Nc2nc3nonc3nc2Nc2ccc(F)cc2)cc1	-4	61*	0	0
OCC1CCCN1c1nc(NCc2cccnc2)c2ncn(-c3ccsc3)c2n1 (centres undefined)	-6	54*	0	0
Cc1cnc(N2CCOCC2)nc1Nc1ccc(N2CCOCC2)cc1	15	5	0	-1
CCN(CC)C(=O)C1CCCN(c2ccc([N+](=O)[O-])cc2[N+](=O)[O-])C1 (centres undefined)	-4	9	0	1
SMILES	MITF inh	TEAD-YAP block	FBW7 activator	GPR151 activ
Cc1ccc(C)c(S(=O)(=O)Nc2ccc3scnc3c2)c1	14	39*	0	1
CCOC(=O)c1cn[nH]c1S(=O)(=O)N1CCN(c2cc(Cl)ccc2C)CC1	-11	3	0	1
CCN(CC)C(=O)C1CCCN(c2nc(Nc3cc(OC)c(OC)c(OC)c3)c3ncn(C(C)C)c3n2)C1 (centres undefined)	13	34*	0	0
Oc1ccccc1NC(c1cccnc1)c1ccc2cccnc2c1O (centres undefined)	98*	7	0	-1
c1ccc(Nc2nc(N3CCC(N4CCOCC4)CC3)nc3c2ncn3-c2ccsc2)cc1	11	33*	0	0
COc1ccccc1C(=O)NNC(=O)C(C)Oc1ccc(Cl)cc1Cl (centres undefined)	10	11	1	-1
COc1ccc(S(=O)(=O)Nc2ccc(C)cn2)cc1	11	-9	2.5*	-2
COc1ccccc1N1CCN(C2CCCN(C(=O)CSc3ccccn3)C2)CC1 (centres undefined)	-5	-15	0	-2
CCOC(=O)c1cnc2c(OC)cccc2c1NCCC1=CCCCC1	5	19	0	1
CN(C)CCn1cnc2c(=O)oc3ccccc3c21	14	6	1	-1
Cc1ccc(-n2c(N)c(C(=O)O)c3nc4ccccc4nc32)cc1C	10	-4	0	-1
CCn1cccc/c1=N\c1cccc[n+]1CC	1	50*	0	2
CCCOC(=O)c1c(NC(=O)/C=C/C(=O)O)sc2c1CCCC2	5	37*	0	-1
O=C(NCc1cccc(C(F)(F)F)c1)c1cccc(Nc2ccc(N3CCOCC3)cc2)n1	16	62*	0	4
CC1(C)Cc2c(sc(NC(=O)c3ccccc3)c2C(N)=S)CO1	-4	-64	0	-1
CCOC(=O)c1c(NC(=O)c2nc(S(C)(=O)=O)ncc2Cl)sc(C)c1C	-1	8	1	-3
COc1cc(/C=N/NC(=O)COc2ccc(C)cc2C)ccc1O	-14	-8	1.9*	0
CC(=O)Nc1nc(-c2ccc3c(c2)CCN3C(=O)C2CCCCC2)c(C)s1	20	78*	0	1
Cc1cnc(NCc2ccc3c(c2)OCO3)nc1Nc1ccc2c(c1)OCO2	-1	4	0	1
CC(C)n1cnc2c(NCc3cccc(C(F)(F)F)c3)nc(NCc3cccnc3)nc21	13	40*	0	0
CN(C)c1cccc(Nc2nccc(Nc3ccc(N4CCOCC4)cc3)n2)c1	4	39*	0	2
COc1ccc(C2Oc3c(cccc3OC)C=C2[N+](=O)[O-])cc1OC (centres undefined)	14	43*	0	-2
Cn1c(Nc2nc(Nc3ccc(N4CCOCC4)cc3)c3ncn(-c4ccsc4)c3n2)nc2ccccc21	9	35*	0	0
CCN(CC)c1ncnc2sc(C(=O)Nc3ccc(F)cc3Cl)c(C)c12	0	5	0	0
O=C(NCc1cccs1)N1CCC(c2nc3ccccc3[nH]2)CC1	9	1	1	-1
SMILES	MITF inh	TEAD-YAP block	FBW7 activator	GPR151 activ
COc1cc(C)c(/C=C2/C(=O)NC(=O)N(Cc3ccco3)C2=O)cc1C(C)C	69*	-5	0	0
Cc1ccc(-c2ccc3cnc(Nc4ccc(-n5cnc(N6CCOCC6)n5)cc4)nc3c2)cn1	-1	0	2.3*	0
O=C(Nc1ccncc1)c1ccc2c(c1)C(=O)N(C1CCCCC1)C2=O	-9	32*	0	0
COc1ccc(-c2nc(NCc3nc4ccccc4[nH]3)c3ncn(C(C)C)c3n2)cn1	11	48*	0	2
COc1cc(C(=O)Nc2sc3c(c2C#N)CCC(C)C3)c(Br)c(OC)c1OC (centres undefined)	4	34*	0	0
CCS(=O)(=O)C1=NN2C(=N)/C(=C\c3ccc(C)o3)C(=O)N=C2S1	0	-5	0	2
O=C(Cc1cn(-c2ccc(N3CCC(N4CCOCC4)CC3)nn2)c2ccccc12)NCc1ccccc1	1	-35	0	-1
CN(C)c1cccc2c(S(=O)(=O)Nc3nccnc3-c3ccc(CO)cc3)cccc12	46	10	0	0
